# The full list was thinned out, with the strongest signals kept by preference.
# B1: Als3-N (Candida albicans) (protein)
# chain: KTITGVFNSFNSLTWSNAATYNYKGPGTPTWNAVLGWSLDGTSASPGDTFTLNMPCVFKFTTSQTSVDLTAHGVKYATCQFQAGEEFMTFSTLTCTVSNTLTPSIKALGTVTLPLAFNVGGTGSSVDLEDSKCFTAGTNTVTFNDGGKKISINVDFERSNVDPKGYLTDSRVIPSLNKVSTLFVAPQCANGYTSGTMGFANTYGDVQIDCSNIHVGITKGLNDWNYPVSSESFSYTKTCSSNGIFITYKNVPAGYRPFVDAYISATDVNSYTLSYANEYTCAGGYWQRAPFTLRWTGYRNSDAGSNGIVIVATTRTVTDSTTAVTTLPFDPNRDKTKTIEILKPIPTTTITTSYVGVTTSYLTKTAPIGETATVIVDIPYHTTTTVTSKWTGTITSTTTHTNPTDSIDTVIVQVP
# Experiments:
# Experiment in all cases: glycan array binding signal (z-score within array); higher = stronger binding
# Details in all cases: glycan notation: IUPAC condensed, linker removed
# Fuc(a1-2)Gal = target: Fuc(a1-2)Gal
# How it was run: (§1)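 From the Consortium for Functional Glycomics database, 3228 arrays were curated, keeping only those whose protein sequence was available. Binding is given as a within-array Z-score averaged across arrays sharing a protein sequence and across linkers. Negative Z-scores can be read as non-binding.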
# Fuc(a1-2)Gal(b1-3)GlcNAc = target: Fuc(a1-2)Gal(b1-3)GlcNAc
# How it was run: as §1
# [1] = target: Fuc(a1-2)Gal(b1-3)GlcNAc(b1-3)[Gal(b1-4)GlcNAc(b1-6)]Gal(b1-4)Glc
# How it was run: as §1
# [2] = target: Fuc(a1-2)Gal(b1-3)[Fuc(a1-4)]GlcNAc
# How it was run: as §1
# [3] = target: Fuc(a1-2)Gal(b1-4)Fuc(a1-3)]GlcNAc(b1-2)Man(a1-3)[Fuc(a1-2)Gal(b1-4)[Fuc(a1-3)]GlcNAc(b1-2)Man(a1-6)]Man(b1-4)GlcNAc(b1-4)GlcNAc
# How it was run: as §1
# [4] = target: Fuc(a1-2)Gal(b1-4)GlcNAc6S
# How it was run: as §1
# [5] = target: Fuc(a1-2)[Gal(a1-3)]Gal(b1-4)GlcNAc(b1-6)GalNAc
# How it was run: as §1
# [6] = target: Fuc(a1-2)[GalNAc(a1-3)]Gal(b1-3)GalNAc(b1-3)Gal(a1-4)Gal(b1-4)Glc
# How it was run: as §1
# [7] = target: Fuc(a1-2)[GalNAc(a1-3)]Gal(b1-3)GlcNAc(b1-6)GalNAc
# How it was run: as §1
# [8] = target: Gal(a1-3)[Gal(a1-4)]Gal(b1-4)GlcNAc
# How it was run: as §1
# [9] = target: Gal(b1-3)GlcNAc(a1-3)Gal(b1-4)GlcNAc
# How it was run: as §1
# Gal(b1-3)GlcNAc(b1-2)Man = target: Gal(b1-3)GlcNAc(b1-2)Man
# How it was run: as §1
# [10] = target: Gal(b1-3)[Fuc(a1-4)]GlcNAc(b1-2)Man
# How it was run: as §1
# [11] = target: Gal(b1-3)[Fuc(a1-4)]GlcNAc(b1-3)Gal(b1-3)[Fuc(a1-4)]GlcNAc
# How it was run: as §1
# [12] = target: Gal(b1-3)[Neu5Ac(b2-6)]GalNAc
# How it was run: as §1
# Gal(b1-4)GlcNAc = target: Gal(b1-4)GlcNAc
# How it was run: as §1
# [13] = target: Gal(b1-4)GlcNAc(b1-2)[Gal(b1-4)GlcNAc(b1-4)]Man(a1-3)[GlcNAc(b1-4)][Gal(b1-4)GlcNAc(b1-2)Man(a1-6)]Man(b1-4)GlcNAc(b1-4)GlcNAc
# How it was run: as §1
# [14] = target: Gal(b1-4)GlcNAc(b1-3)Gal(b1-4)GlcNAc(b1-2)Man(a1-3)[Gal(b1-4)GlcNAc(b1-3)Gal(b1-4)GlcNAc(b1-2)Man(a1-6)]Man(b1-4)GlcNAc(b1-4)GlcNAc
# How it was run: as §1
# [15] = target: Gal(b1-4)GlcNAc(b1-3)Gal(b1-4)GlcNAc(b1-3)Gal(b1-4)GlcNAc(b1-2)Man(a1-3)[Gal(b1-4)GlcNAc(b1-3)Gal(b1-4)GlcNAc(b1-3)Gal(b1-4)GlcNAc(b1-2)Man(a1-6)]Man(b1-4)GlcNAc(b1-4)GlcNAc
# How it was run: as §1
# [16] = target: GalNAc(b1-4)GlcNAc(b1-2)Man
# How it was run: as §1
# Glc(a1-6)Glc(a1-6)Glc = target: Glc(a1-6)Glc(a1-6)Glc
# How it was run: as §1
# [17] = target: GlcNAc(a1-4)Gal(b1-4)GalNAc
# How it was run: as §1
# [18] = target: GlcNAc(a1-4)Gal(b1-4)GlcNAc(b1-3)Gal(b1-4)GlcNAc
# How it was run: as §1
# [19] = target: GlcNAc(a1-6)Gal(b1-4)GlcNAc
# How it was run: as §1
# [20] = target: GlcNAc(b1-3)Gal(b1-4)GlcNAc(b1-3)Gal(b1-4)GlcNAc(b1-2)Man(a1-3)[GlcNAc(b1-3)Gal(b1-4)GlcNAc(b1-3)Gal(b1-4)GlcNAc(b1-2)Man(a1-6)]Man(b1-4)GlcNAc(b1-4)GlcNAc
# How it was run: as §1
# [21] = target: GlcNAc(b1-3)Gal(b1-4)GlcNAc(b1-3)Gal(b1-4)GlcNAc(b1-2)[GlcNAc(b1-3)Gal(b1-4)GlcNAc(b1-3)Gal(b1-4)GlcNAc(b1-6)]Man(a1-6)[GlcNAc(b1-3)Gal(b1-4)GlcNAc(b1-3)Gal(b1-4)GlcNAc(b1-2)Man(a1-3)]Man(b1-4)GlcNAc(b1-4)[Fuc(a1-6)]GlcNAc
# How it was run: as §1
# [22] = target: GlcNAc(b1-3)Gal(b1-4)GlcNAc(b1-3)Gal(b1-4)GlcNAc(b1-3)Gal(b1-4)GlcNAc(b1-2)[GlcNAc(b1-3)Gal(b1-4)GlcNAc(b1-3)Gal(b1-4)GlcNAc(b1-3)Gal(b1-4)GlcNAc(b1-6)]Man(a1-6)[GlcNAc(b1-3)Gal(b1-4)GlcNAc(b1-3)Gal(b1-4)GlcNAc(b1-3)Gal(b1-4)GlcNAc(b1-2)Man(a1-3)]Man(b1-4)GlcNAc(b1-4)[Fuc(a1-6)]GlcNAc
# How it was run: as §1
# [23] = target: GlcNAc(b1-4)GlcNAc(b1-4)GlcNAc
# How it was run: as §1
# [24] = target: GlcNAc6S(b1-3)Gal(b1-4)GlcNAc
# How it was run: as §1
# [25] = target: Man(a1-2)Man(a1-2)Man(a1-6)[Man(a1-3)]Man
# How it was run: as §1
binder,measurement,setting,value
B1,glycan array binding signal (z-score),Fuc(a1-2)Gal,-0.276
same,glycan array binding signal (z-score),Fuc(a1-2)Gal(b1-3)GlcNAc,-0.288
same,glycan array binding signal (z-score),[1],-0.291
same,glycan array binding signal (z-score),[2],-0.271
same,glycan array binding signal (z-score),[3],2.75
same,glycan array binding signal (z-score),[4],-0.257
same,glycan array binding signal (z-score),[5],-0.082
same,glycan array binding signal (z-score),[6],-0.14
same,glycan array binding signal (z-score),[7],-0.223
same,glycan array binding signal (z-score),[8],-0.221
same,glycan array binding signal (z-score),[9],2.03
same,glycan array binding signal (z-score),Gal(b1-3)GlcNAc(b1-2)Man,0.065
same,glycan array binding signal (z-score),[10],0.115
same,glycan array binding signal (z-score),[11],2.42
same,glycan array binding signal (z-score),[12],0.915
same,glycan array binding signal (z-score),Gal(b1-4)GlcNAc,-0.168
same,glycan array binding signal (z-score),[13],-0.288
same,glycan array binding signal (z-score),[14],8.26
same,glycan array binding signal (z-score),[15],3.26
same,glycan array binding signal (z-score),[16],0.231
same,glycan array binding signal (z-score),Glc(a1-6)Glc(a1-6)Glc,-0.244
same,glycan array binding signal (z-score),[17],-0.081
same,glycan array binding signal (z-score),[18],-0.232
same,glycan array binding signal (z-score),[19],-0.233
same,glycan array binding signal (z-score),[20],3.11
same,glycan array binding signal (z-score),[21],2.36
same,glycan array binding signal (z-score),[22],3.08
same,glycan array binding signal (z-score),[23],-0.099
same,glycan array binding signal (z-score),[24],-0.1
same,glycan array binding signal (z-score),[25],-0.257
